Measurements published in PubChem BioAssay AID602357 (National Center for Advancing Translational Sciences (NCATS), 2012).
Inconclusive results are not listed. Calls of active or inactive are those of the source. The call rests on the fitted dose curve; in most records, active means well fitted inhibition curve with a large enough effect; inconclusive means small, poorly fitted or top-dose-only effect; inactive means no such curve, though single readings can be large or run the other way.

Biological target: Luciferin 4-monooxygenase (Photinus pyralis) (UniProt P08659)
Sequence (P08659 whole entry, looked up): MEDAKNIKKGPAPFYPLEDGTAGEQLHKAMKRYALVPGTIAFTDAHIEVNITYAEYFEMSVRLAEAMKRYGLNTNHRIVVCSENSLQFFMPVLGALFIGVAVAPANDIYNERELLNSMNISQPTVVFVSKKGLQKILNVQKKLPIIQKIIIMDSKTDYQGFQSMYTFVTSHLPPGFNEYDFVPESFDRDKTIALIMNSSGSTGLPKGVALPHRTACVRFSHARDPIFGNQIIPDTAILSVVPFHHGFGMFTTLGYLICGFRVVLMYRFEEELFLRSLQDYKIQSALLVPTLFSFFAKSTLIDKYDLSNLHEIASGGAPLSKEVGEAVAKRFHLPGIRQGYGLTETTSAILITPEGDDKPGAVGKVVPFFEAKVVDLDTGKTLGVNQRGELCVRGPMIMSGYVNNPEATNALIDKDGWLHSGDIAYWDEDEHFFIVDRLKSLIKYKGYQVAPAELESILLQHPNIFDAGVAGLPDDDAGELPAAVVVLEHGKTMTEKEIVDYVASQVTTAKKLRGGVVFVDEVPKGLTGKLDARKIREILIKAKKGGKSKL
Test: FLuc inhibitory activity for the follow-up compounds in a biochemical assay with Km concentrations of substrate
In short: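 Purified P. pyralis luciferase (10 nM final) in 50 mM Tris acetate pH 7.5, 10 mM Mg acetate, 0.01% Tween-20, 0.05% BSA, with 10 uM D-luciferin and 10 uM ATP. 12-point qHTS titration, ~60 uM to 0.3 nM; luminescence read by CCD imager.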

SMILES | Potency
CN=c1scc(-c2ccccc2F)n1/N=C/c1ccc[nH]1 | 0.0461 µM (active)
CC(C)Oc1ccc(C(=O)Nc2ccc(-c3nc4ccccc4s3)cc2)cc1 | inactive
O=C(Nc1ccccc1-c1nc2ccccc2s1)c1cccnc1 | inactive
O=C(O)c1cccc(NC(=O)c2cccc(S(=O)(=O)N3CCc4ccccc43)c2)c1 | 23.1 µM (active)
COc1ccc2nc(NC(=O)c3cnccn3)sc2c1 | 2.91 µM (active)
O=C(Nc1ccccc1C(=O)O)c1ccccc1 | 32.6 µM (active)
CC(=O)Oc1ccc(C(=O)Nc2ccccc2C(=O)Nc2cccc(C(=O)O)c2)cc1 | 6.51 µM (active)
CCc1noc(C)c1C(=O)Nc1nc2ccc(OC)cc2s1 | 13 µM (active)
O=C(O)c1cccc(NC(=O)c2cccc(S(=O)(=O)N3CCc4ccccc4C3)c2)c1 | 36.6 µM (active)
O=C(COC(=O)c1ccccc1[N+](=O)[O-])c1ccc2c(c1)OCO2 | 0.0058 µM (active)
COc1ccc2nc(NC(=O)c3ccc(NS(=O)(=O)c4cccs4)cc3)sc2c1 | 10.3 µM (active)
O=C(O)c1ccc(NC(=O)c2cc(S(=O)(=O)N3CCCCC3)c(Cl)cc2Cl)cc1 | inactive
O=C(O)c1ccc(NC(=O)c2ccccc2NC(=O)c2ccccc2Br)cc1 | 23.1 µM (active)
O=C(Nc1ccccc1C(=O)O)c1cccc(NC(=O)c2ccccc2Cl)c1 | 23.1 µM (active)
O=C(O)c1cccc(NC(=O)c2ccc(S(=O)(=O)c3ccccc3)cc2)c1 | 5.8 µM (active)
O=C(Nc1c(Cl)cc(Cl)cc1-c1nc2ccccc2s1)c1ccc(Br)o1 | inactive
CC(C)CC(=O)Nc1cccc(C(=O)Nc2ccccc2C(=O)O)c1 | 18.3 µM (active)
